The text below walks through data of PubChem BioAssay (NCI).

What all share (test): NCI-60 one-dose screen, 48 h (100 = growth as untreated, 0 = no growth, -100 = all killed)
Common to all, as to conditions: 10 µM unless noted

The test system of assay [1] is SR leukemia.
The subject of assay [2] is RPMI-8226 leukemia.
For assay [3], the system named is OVCAR-8 ovarian.
Assay [4] has as its system OVCAR-5 ovarian.
Assay [5] relates to OVCAR-4 ovarian.
For assay [6], the system named is SK-OV-3 ovarian.
Assay [7] relates to IGROV1 ovarian.
Assay [8] has as its system OVCAR-3 ovarian.
The test system of assay [9] is HS 578T breast.
Assay [10] deals with NCI/ADR-RES ovarian.
In assay [11] the test system is BT-549 breast.
For assay [12], the system named is MDA-MB-435 melanoma.
Assay [13] relates to SW-620 colon.
Assay [14] concerns MCF7 breast.
For assay [15], the system named is HCT-116 colon.
The subject of assay [16] is HCC-2998 colon.
Assay [17] deals with KM12 colon.
The subject of assay [18] is T-47D breast.

The panel holds about 83,000 compounds, 20% with a hit somewhere; the sample as a whole holds those more often.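 Compound tested at a single concentration for 48 hours in 96-well plates; a percent growth value below 10 was scored as active.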 A number with no mark means an inactive call. Calls of active or inactive are those of the source.

On to `CCCCCCCCN(CCCCCCCC)C(=O)CCl`, for which the growth in assay [1] is 83.1%; in [2], 106%; in [3], 89.4%; in assay [4] it was 120%; in assay [5] it was 97%; in assay [6], 109%. For the same compound, the growth is -18.2% (active) in assay [7]; 108% in [8]; 85.1% in assay [9]; 94.7% in assay [10]; 98.5% in assay [11]; 108% in assay [12]. Also, the growth was 104% in assay [13]; 99.6% in assay [14]; 90.8% in [15]; 103% in assay [16]; 112% in assay [17].
Take `CC1=C(/C=C/C(C)=C/C=C(C(=O)O)\C(C)=C\C(=O)O)C(C)(C)CCC1`: the growth was 95.7% in [1]; 92% in assay [2]; 99.4% in assay [3]; 97% in [4]; 115% in assay [5]; 103% in [6]. The growth is 99.2% in assay [7]; 110% in [8]; 105% in assay [9]; 102% in assay [10]; 100% in assay [11]; 116% in assay [12]. Moreover, the growth in [13] was 108%; in assay [14] it was 93.8%; in assay [15], 105%; in assay [16] it was 108%; in assay [17], 110%.
As for `COc1cc(NCCC2CCCCN2)c2ncccc2c1OC` (configuration not stated), the growth in assay [1] was 73.8%; in assay [2], 68.2%; in assay [3], 62.7%; in assay [4], 115%; in assay [5], 36.8%; in [6] it was 116%. Further, the growth in [7] is 4.24% (active); in assay [8] it was 4.97% (active); in assay [9], 86.6%; in [10], 81.7%; in assay [11], 91.6%; in assay [13], 74.9%. Also, the growth in [14] was 57.3%; in assay [15], 46.9%; in assay [16] it was 80.6%; in assay [17], 87.5%.
On to `S=C(Nc1ccc(Cl)cc1)Nc1ccc(Cl)cc1` (tested in a mixture with another compound), for which the growth in [1] is 5.29% (active); in assay [2], 9.87% (active); in assay [3], 1.13% (active); in assay [4], 12.5%; in assay [5], 10.5%; in assay [6] it was -0.571% (active). Moreover, the growth in [7] is 16.2%; in assay [8], 5.45% (active); in [9], 17.4%; in [18] it was 11.6%; in assay [11], 12.8%; in assay [12], 3.6% (active). Besides, the growth in [13] is 11.8%; in assay [14], 7.15% (active); in [15] it was 0.154% (active); in assay [16], 17.8%; in [17], 3.43% (active).
Consider `O=[N+]([O-])c1ccc(SSc2ccc([N+](=O)[O-])cc2Cl)c(Cl)c1`, for which the growth in [1] was 84.5%; in [2], 80%; in [3], 100%; in [4], 126%; in assay [5] it was 83%; in assay [6], 104%. Also, the growth in [7] is 69.6%; in assay [8], 101%; in [9], 90.5%; in assay [18], 70.6%; in [11] it was 97.4%; in [12], 113%. The growth was 97.6% in assay [13]; 77.3% in assay [14]; 91.1% in assay [15]; 106% in [16]; 98% in assay [17].
With `COC(=O)C(Br)(C(=O)OC)C(Br)C(Br)C(Br)c1ccccc1` (configuration not stated), the growth in assay [1] was 47.6%; in assay [2], 106%; in [3] it was 73.1%; in assay [4] it was 126%; in [5], 83.6%; in assay [6] it was 102%. Further, the growth in assay [7] is 39.1%; in [8], -37% (active); in [9] it was 114%; in [10], 104%; in assay [11] it was 108%; in assay [12], 47.9%. Moreover, the growth in [13] is -79% (active); in assay [15], -92.6% (active); in assay [16], 98.4%; in assay [17], 89.9%.
For the compound `Nc1nc(N)c2cc(NCc3ccc(Cl)c(Cl)c3)ccc2n1`, the growth in assay [1] is -53.9% (active); in assay [2] it was -42% (active); in [3] it was -78.8% (active); in assay [4] it was -92.5% (active); in assay [5], -86.9% (active); in assay [6] it was -99.7% (active). The growth in assay [7] is -58.8% (active); in assay [8] it was -95.3% (active); in [9] it was -48.6% (active); in assay [18], -81.3% (active); in [11], 46.3%; in assay [12] it was -68.1% (active). Besides, the growth in assay [13] is -77.4% (active); in assay [14], -72.8% (active); in [15], -88.2% (active); in [16] it was -85.9% (active); in assay [17] it was -94.4% (active).
Turning to `Cc1cccc2nc3ccccc3c(Nc3ccc(NS(C)(=O)=O)cc3)c12`, the growth in assay [1] was -3.06% (active); in [2], 52.3%; in [3], 39.8%; in [4], 62.1%; in assay [5], 77.5%; in assay [6], 41%. The growth is 43.1% in assay [7]; 74.3% in assay [8]; 87.8% in assay [9]; 80.8% in assay [10]; 81.7% in assay [11]; 34.2% in assay [13]. Moreover, the growth in assay [14] was 24.8%; in assay [15], 31.8%; in assay [16], 75.5%; in [17] it was 55.5%.
Consider `COc1ccc2c(c1)sc1nc(-c3ccccc3)c(-c3cccc4ccccc34)n12`, for which the growth was 10.5% in assay [1]; 18.8% in assay [2]; 19.4% in [3]; 44.7% in assay [4]; 65% in assay [5]; 10.5% in [6]. For the same compound, the growth in assay [7] was 34.4%; in assay [8] it was -50.3% (active); in [9] it was 19.8%; in assay [10], 4.62% (active); in assay [18], 60.5%; in [12], -49.4% (active). The growth was 27.8% in [13]; 27.7% in assay [14]; 18.6% in assay [15]; -26.8% (active) in assay [16]; 15.7% in [17].
As for `CC(C)CCSc1nc(-c2ccc(F)cc2)c(C#N)c(N2CCN(C)CC2)n1`, the growth was 67.5% in assay [1]; 80% in assay [2]; 83.2% in [3]; 91.3% in assay [4]; 96.7% in [5]; 87% in assay [6]. In addition, the growth in [7] is 95.2%; in assay [8], 93.9%; in assay [9], 79.1%; in assay [10], 87.2%; in [11] it was 89%; in assay [12], 93.6%. Moreover, the growth in [13] is 90.2%; in assay [14], 83.9%; in [15] it was 79%; in assay [16] it was 97.2%; in assay [17], 91.7%.
